Test results from the supplement of paper PMC7380943.

Key:
[1] = test system: CLZ3 (HCA2 human fibroblast dual HR-NHEJ reporter); assay: NHEJ repair efficiency (GFP+ cells) relative to control (log10 fold); higher = more non-homologous end joining; details: 5 µM; doxycycline 0.5 ug/mL
[2] = test system: CLZ3 (HCA2 human fibroblast dual HR-NHEJ reporter); assay: HR repair efficiency (tdTomato+ cells) relative to control (log10 fold); higher = more homologous recombination; details: 5 µM; doxycycline 0.5 ug/mL
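Wherever HR repair efficiency (tdTomato+ cells) relative to control is given: compound given one day before doxycycline, which switches on I-SceI endonuclease expression to create double-strand breaks within the integrated reporter.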
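Wherever NHEJ repair efficiency (GFP+ cells) relative to control is given: compound given one day ahead of doxycycline, which switches on I-SceI endonuclease to cut the chromosomally integrated reporter and create DSBs.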

| SMILES | NHEJ repair efficiency (log10) [1] | HR repair efficiency (log10) [2] |
| --- | --- | --- |
| N#C[C@H](O[C@@H]1O[C@H](CO[C@@H]2O[C@H](CO)[C@@H](O)[C@H](O)[C@H]2O)[C@@H](O)[C@H](O)[C@H]1O)c1ccccc1 [Amygdalin] | -0.0091 | 0.107 |
| C=C[C@H]1CN2CC[C@]3(C(=O)Nc4ccccc43)[C@@H]2C[C@@H]1/C(=C\OC)C(=O)OC [Corynoxeine] | -0.123 | -0.139 |
| CC(=O)OC[C@]12[C@H](OC(C)=O)[C@H](OC(C)=O)[C@@H]3[C@@H](OC(C)=O)[C@@]14O[C@@]3(C)COC(=O)c1cccnc1CCC(C)C(=O)O[C@@H]([C@H](OC(=O)c1ccccc1)[C@@H]2OC(C)=O)[C@]4(C)O (stereo partly drawn) [Wilforine] | -0.122 | 0.027 |
| CN(C)Cc1c[nH]c2ccccc12 [Gramine] | 0.014 | -0.0905 |
| c1cc2c(cc1[C@H]1OC[C@H]3[C@@H]1CO[C@H]3c1ccc3c(c1)OCO3)OCO2 [Asarinin] | -0.271 | -0.223 |
| C=C[C@H]1[C@H](O[C@@H]2O[C@H](CO)[C@@H](O)[C@H](O)[C@H]2O)OC=C2C(=O)OCC[C@H]21 [Sweroside] | 0.0688 | 0.0254 |
| CC(C)=CCCC(C)(O)C1CCC2(C)C1C(O)CC1C3(C)CCC(O)C(C)(C)C3C(OC3OC(CO)C(O)C(O)C3O)CC12C (stereo not drawn) [R-Ginsenoside Rh1] | -0.0562 | 0.0565 |
| COC1=C[C@@H]2[C@@H]3Cc4ccc(OC)c(O)c4[C@]2(CCN3C)CC1=O [Sinomenine] | 0.154 | 0.274 |
| COc1cc2c(cc1OC)[C@@]13CCN4CC5=CCO[C@H]6CC(=O)N2[C@H]1[C@H]6[C@H]5C[C@H]43 [Brucine] | -0.228 | -0.24 |
